The values below come from ChEMBL document CHEMBL1961873, “Compounds: GSK PKIS; Assays: Nanosyn kinase panel” (2012).

Experiment [1] deals with T1, Mitogen-activated protein kinase 12 (Homo sapiens) (UniProt P53778).
T1 sequence (whole entry): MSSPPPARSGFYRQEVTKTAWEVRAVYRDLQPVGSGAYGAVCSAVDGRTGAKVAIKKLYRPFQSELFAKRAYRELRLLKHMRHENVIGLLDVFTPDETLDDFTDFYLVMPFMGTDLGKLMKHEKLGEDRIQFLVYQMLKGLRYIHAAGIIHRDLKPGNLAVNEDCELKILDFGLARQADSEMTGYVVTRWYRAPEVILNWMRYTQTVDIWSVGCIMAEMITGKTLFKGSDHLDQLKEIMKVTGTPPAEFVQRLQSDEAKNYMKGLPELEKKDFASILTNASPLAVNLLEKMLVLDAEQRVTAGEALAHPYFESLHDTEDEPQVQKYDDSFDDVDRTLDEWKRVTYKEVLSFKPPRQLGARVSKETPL
Conditions: at 1 µM.

Experiment [2] concerns the target SRSF protein kinase 1 (Homo sapiens) (UniProt Q96SB4). Conditions: at 0.1 µM.
Experiment [3] has the same target. Conditions: at 1 µM.
Experiment [4] deals with Phosphatidylinositol 4,5-bisphosphate 3-kinase catalytic subunit alpha isoform (Homo sapiens) (UniProt P42336). To be noted: at 0.1 µM.
Experiment [5] shares this target. To be noted: at 1 µM.
The target in experiment [6] is T2, Phosphatidylinositol 4,5-bisphosphate 3-kinase catalytic subunit delta isoform (Homo sapiens) (UniProt O00329).
T2 sequence (whole entry): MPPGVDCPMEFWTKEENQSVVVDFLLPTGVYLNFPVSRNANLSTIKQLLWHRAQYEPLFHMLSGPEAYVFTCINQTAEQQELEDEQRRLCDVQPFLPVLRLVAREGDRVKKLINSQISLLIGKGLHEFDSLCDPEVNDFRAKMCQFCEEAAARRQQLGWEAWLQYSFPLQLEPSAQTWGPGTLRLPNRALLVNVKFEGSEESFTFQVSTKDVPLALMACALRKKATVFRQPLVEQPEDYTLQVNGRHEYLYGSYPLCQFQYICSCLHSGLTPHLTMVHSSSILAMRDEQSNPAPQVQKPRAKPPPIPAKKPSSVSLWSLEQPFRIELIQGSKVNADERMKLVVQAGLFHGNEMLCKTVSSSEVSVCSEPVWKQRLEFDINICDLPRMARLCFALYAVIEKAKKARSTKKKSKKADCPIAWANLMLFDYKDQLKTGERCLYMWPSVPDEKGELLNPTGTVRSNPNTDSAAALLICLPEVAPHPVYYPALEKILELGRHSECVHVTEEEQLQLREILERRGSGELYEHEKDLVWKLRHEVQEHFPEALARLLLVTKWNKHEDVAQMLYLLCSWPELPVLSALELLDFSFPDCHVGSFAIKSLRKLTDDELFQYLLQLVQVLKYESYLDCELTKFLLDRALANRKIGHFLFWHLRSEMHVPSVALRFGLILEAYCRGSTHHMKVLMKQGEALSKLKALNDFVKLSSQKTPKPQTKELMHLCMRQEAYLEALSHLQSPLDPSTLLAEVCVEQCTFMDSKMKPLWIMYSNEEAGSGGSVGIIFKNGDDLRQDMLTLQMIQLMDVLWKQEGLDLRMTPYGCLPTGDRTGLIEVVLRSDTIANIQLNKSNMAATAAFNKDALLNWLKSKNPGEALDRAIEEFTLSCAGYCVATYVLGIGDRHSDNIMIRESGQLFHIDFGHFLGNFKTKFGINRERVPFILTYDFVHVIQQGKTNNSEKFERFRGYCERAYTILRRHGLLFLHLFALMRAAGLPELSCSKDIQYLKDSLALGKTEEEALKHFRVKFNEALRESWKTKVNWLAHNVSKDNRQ
To be noted: at 0.1 µM.

The target in experiment [7] is T2, Phosphatidylinositol 4,5-bisphosphate 3-kinase catalytic subunit delta isoform (Homo sapiens). Conditions: at 1 µM.
The target in experiment [8] is Phosphatidylinositol 4-kinase beta (Homo sapiens) (UniProt Q9UBF8). To be noted: at 0.1 µM.
Experiment [9] shares this target. To be noted: at 1 µM.
In experiment [10] the target is Sphingosine kinase 1 (Homo sapiens) (UniProt Q9NYA1). To be noted: at 0.1 µM.
Experiment [11] has the same target. Conditions: at 1 µM.
For experiment [12], the target named is T3, Sphingosine kinase 2 (Homo sapiens) (UniProt Q9NRA0).
T3 sequence (whole entry): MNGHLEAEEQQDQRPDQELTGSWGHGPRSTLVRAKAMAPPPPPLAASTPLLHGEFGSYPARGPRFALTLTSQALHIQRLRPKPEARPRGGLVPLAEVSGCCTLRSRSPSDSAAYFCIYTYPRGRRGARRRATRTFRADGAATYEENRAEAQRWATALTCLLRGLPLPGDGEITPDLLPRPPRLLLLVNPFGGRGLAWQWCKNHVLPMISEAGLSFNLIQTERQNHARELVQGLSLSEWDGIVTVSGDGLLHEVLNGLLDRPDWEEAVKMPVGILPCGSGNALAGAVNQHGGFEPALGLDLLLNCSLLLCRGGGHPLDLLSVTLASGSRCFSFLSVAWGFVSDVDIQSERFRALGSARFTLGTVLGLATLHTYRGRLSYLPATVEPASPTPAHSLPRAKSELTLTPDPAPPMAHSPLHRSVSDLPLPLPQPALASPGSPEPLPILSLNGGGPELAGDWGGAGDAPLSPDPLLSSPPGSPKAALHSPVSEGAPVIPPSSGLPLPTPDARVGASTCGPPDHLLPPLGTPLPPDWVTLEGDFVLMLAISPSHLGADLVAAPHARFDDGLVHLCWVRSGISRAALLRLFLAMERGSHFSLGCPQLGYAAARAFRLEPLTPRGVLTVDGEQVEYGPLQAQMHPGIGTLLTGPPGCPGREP
Conditions: at 0.1 µM.

The target of experiment [13] is T3, Sphingosine kinase 2 (Homo sapiens). To be noted: at 1 µM.
The target in experiment [14] is Casein kinase II subunit alpha (Homo sapiens) (UniProt P68400). Conditions: at 0.1 µM.
Experiment [15] shares this target. To be noted: at 1 µM.
The target in experiment [16] is T4, Inhibitor of nuclear factor kappa-B kinase subunit alpha (Homo sapiens) (UniProt O15111).
T4 sequence (whole entry): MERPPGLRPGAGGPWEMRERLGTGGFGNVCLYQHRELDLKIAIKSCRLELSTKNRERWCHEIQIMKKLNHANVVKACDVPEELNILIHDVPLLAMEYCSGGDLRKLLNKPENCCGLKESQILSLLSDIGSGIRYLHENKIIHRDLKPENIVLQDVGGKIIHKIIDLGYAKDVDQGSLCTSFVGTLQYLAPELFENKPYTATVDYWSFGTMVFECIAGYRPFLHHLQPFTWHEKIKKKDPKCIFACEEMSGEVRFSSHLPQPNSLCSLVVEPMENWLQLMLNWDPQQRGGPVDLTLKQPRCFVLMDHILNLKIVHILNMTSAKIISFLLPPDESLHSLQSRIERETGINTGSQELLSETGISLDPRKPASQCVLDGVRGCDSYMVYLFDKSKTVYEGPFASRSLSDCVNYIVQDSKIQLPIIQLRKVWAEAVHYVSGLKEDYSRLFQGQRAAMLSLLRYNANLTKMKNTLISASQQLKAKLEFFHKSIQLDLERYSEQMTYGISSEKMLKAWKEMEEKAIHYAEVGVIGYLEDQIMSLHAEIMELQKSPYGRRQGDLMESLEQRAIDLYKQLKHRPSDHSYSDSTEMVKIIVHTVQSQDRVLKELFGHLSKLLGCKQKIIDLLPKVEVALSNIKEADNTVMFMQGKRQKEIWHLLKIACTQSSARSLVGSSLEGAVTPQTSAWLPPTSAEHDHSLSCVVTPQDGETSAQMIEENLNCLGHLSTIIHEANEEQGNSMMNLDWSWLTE
To be noted: at 0.1 µM.

For experiment [17], the target named is T4, Inhibitor of nuclear factor kappa-B kinase subunit alpha (Homo sapiens). To be noted: at 1 µM.
Experiment [18] addresses T5, Inhibitor of nuclear factor kappa-B kinase subunit beta (Homo sapiens) (UniProt O14920).
T5 sequence (whole entry): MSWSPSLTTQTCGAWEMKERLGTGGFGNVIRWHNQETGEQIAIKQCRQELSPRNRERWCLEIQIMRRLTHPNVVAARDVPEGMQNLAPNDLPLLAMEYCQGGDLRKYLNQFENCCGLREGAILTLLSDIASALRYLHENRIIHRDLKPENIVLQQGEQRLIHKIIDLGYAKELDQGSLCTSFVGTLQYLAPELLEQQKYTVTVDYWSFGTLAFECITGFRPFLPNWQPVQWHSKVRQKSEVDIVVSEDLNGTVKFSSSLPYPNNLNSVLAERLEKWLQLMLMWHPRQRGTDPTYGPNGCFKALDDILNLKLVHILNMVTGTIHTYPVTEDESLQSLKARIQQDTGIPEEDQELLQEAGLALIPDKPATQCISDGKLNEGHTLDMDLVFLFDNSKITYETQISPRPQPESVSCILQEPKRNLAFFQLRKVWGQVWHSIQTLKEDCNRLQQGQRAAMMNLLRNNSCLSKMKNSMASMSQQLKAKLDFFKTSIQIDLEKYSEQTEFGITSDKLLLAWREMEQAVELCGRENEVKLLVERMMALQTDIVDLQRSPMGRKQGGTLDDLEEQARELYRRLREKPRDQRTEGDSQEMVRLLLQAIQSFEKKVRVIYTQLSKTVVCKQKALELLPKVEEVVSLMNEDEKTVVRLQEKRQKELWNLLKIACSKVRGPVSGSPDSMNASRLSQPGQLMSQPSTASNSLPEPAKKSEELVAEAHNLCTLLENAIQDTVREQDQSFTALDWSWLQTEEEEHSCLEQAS
Conditions: at 0.1 µM.

Experiment [19] addresses T5, Inhibitor of nuclear factor kappa-B kinase subunit beta (Homo sapiens). To be noted: at 1 µM.
Experiment [20] addresses T6, Inhibitor of nuclear factor kappa-B kinase subunit epsilon (Homo sapiens) (UniProt Q14164).
T6 sequence (whole entry): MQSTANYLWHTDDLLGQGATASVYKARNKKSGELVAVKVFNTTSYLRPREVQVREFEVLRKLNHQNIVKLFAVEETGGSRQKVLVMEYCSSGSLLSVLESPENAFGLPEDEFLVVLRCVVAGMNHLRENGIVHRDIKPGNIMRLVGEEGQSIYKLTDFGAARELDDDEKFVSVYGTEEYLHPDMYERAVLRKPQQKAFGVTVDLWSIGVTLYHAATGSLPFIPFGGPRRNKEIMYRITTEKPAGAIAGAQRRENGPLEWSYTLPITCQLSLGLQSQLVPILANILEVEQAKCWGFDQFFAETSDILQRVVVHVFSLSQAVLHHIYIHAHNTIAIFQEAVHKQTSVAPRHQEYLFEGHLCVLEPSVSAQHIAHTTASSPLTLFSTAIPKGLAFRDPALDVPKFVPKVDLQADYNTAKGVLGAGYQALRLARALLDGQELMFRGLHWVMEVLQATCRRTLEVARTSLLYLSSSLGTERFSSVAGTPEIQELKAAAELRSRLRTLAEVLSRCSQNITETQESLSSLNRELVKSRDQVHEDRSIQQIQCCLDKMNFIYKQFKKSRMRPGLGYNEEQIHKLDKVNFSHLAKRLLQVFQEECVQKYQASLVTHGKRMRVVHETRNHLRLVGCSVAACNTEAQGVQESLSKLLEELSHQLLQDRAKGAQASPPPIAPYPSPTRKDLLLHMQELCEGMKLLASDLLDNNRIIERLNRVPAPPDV
To be noted: at 0.1 µM.

The term inhibition denotes the change of the read-out against control, counted positive when it falls.

Sequence of SRSF protein kinase 1 (Homo sapiens) (Q96SB4 whole entry): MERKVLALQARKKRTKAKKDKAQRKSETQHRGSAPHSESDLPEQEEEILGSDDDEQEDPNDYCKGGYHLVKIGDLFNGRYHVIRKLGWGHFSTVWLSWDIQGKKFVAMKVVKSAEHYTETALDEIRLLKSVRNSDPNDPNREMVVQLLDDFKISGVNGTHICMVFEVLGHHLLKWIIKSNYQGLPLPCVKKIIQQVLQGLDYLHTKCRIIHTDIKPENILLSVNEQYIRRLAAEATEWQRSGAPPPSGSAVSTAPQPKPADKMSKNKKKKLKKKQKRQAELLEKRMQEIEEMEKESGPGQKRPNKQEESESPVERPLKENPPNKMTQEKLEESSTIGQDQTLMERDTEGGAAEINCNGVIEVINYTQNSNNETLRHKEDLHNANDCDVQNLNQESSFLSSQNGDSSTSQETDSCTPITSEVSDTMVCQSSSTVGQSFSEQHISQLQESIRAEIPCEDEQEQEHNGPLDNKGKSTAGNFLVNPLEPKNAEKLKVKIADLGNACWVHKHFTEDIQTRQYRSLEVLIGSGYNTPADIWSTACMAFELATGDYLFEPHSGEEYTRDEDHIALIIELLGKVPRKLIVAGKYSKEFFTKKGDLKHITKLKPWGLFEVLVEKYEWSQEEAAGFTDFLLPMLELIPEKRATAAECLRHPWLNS
Sequence of Sphingosine kinase 1 (Homo sapiens) (Q9NYA1 whole entry): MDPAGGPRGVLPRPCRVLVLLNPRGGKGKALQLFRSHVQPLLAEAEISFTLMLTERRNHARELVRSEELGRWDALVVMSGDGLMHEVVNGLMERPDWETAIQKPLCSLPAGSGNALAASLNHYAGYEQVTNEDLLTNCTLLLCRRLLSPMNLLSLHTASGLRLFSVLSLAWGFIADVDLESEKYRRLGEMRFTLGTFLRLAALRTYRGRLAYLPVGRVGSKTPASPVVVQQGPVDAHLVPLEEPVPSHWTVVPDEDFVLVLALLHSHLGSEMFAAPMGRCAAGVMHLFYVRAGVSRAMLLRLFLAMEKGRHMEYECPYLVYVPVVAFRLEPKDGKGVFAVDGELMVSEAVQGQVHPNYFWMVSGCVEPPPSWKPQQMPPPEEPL
Sequence of Casein kinase II subunit alpha (Homo sapiens) (P68400 whole entry, looked up): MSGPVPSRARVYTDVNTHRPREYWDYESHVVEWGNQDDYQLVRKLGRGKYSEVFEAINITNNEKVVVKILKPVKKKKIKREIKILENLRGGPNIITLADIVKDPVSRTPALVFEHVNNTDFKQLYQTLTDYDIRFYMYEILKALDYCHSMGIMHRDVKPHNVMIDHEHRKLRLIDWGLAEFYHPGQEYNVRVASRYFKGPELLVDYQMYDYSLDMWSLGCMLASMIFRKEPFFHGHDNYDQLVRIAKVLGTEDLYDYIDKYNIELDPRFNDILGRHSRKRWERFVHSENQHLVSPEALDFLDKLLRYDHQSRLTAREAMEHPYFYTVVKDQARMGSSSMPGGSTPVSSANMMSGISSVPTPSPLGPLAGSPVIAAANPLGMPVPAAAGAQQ
Sequence of Phosphatidylinositol 4,5-bisphosphate 3-kinase catalytic subunit alpha isoform (Homo sapiens) (P42336 whole entry, canonical isoform): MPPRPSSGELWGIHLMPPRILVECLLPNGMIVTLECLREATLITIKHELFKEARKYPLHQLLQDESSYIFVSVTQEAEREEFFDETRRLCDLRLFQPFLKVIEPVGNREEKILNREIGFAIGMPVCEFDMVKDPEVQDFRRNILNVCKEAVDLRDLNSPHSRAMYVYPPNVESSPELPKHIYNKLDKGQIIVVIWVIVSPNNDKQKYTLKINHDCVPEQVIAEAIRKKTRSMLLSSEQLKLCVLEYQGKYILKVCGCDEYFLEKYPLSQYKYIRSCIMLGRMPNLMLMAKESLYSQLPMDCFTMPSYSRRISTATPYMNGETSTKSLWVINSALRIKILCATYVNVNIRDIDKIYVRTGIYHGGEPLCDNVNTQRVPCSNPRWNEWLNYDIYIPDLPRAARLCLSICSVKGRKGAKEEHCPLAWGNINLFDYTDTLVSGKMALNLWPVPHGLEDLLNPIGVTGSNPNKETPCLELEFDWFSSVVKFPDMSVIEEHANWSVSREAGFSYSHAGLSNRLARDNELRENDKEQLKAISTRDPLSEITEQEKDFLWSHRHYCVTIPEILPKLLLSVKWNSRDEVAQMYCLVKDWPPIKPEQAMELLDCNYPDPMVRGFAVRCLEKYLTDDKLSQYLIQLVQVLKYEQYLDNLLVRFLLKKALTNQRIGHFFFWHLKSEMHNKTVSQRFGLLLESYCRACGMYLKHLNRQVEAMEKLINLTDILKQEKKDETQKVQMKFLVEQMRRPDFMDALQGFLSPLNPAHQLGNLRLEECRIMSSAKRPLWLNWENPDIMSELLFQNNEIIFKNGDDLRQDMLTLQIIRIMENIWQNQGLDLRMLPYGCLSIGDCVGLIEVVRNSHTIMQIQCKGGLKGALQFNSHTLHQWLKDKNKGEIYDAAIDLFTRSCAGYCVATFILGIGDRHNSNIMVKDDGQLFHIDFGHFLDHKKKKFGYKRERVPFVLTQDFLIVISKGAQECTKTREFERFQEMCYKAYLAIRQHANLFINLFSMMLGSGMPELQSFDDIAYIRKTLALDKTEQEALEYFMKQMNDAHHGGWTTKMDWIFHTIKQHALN
Sequence of Phosphatidylinositol 4-kinase beta (Homo sapiens) (Q9UBF8 2-816 limits assumed): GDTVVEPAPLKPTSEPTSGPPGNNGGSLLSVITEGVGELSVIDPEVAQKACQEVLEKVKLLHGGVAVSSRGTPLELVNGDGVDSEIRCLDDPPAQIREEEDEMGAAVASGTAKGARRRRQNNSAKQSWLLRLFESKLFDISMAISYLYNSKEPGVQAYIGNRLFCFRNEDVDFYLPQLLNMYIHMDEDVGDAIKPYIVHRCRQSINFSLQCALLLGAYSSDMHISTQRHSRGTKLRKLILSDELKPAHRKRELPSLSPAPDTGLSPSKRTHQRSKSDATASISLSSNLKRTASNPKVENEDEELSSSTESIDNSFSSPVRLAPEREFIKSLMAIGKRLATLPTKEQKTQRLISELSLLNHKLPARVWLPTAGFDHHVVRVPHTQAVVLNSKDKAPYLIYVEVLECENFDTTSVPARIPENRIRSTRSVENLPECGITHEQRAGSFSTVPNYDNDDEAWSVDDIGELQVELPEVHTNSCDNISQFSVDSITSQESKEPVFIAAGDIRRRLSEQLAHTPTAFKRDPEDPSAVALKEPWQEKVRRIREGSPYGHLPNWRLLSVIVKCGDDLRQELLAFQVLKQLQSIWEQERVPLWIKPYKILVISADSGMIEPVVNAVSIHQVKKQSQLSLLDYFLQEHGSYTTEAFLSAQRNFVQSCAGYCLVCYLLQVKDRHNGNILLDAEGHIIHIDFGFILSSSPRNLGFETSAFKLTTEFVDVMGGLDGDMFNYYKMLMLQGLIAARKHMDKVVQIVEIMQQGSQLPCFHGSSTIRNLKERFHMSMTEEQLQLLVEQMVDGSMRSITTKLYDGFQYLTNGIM

Take `CN(C)C(=O)O[C@@H]1CN[C@@H](C#Cc2cc3ncnc(Nc4ccc(OCc5cccc(F)c5)c(Cl)c4)c3s2)C1`: the inhibition was 1.28% in [1]; -1.65% in [2]; -5.46% in [3]; 0.17% in [4]; 29% in [5]; 3.66% in experiment [6]. Moreover, the inhibition in experiment [7] was 20.8%; in experiment [8], -2.99%; in experiment [9] it was -0.33%; in experiment [10], 0.88%; in experiment [11], -1.68%; in experiment [12], 0%. Besides, the inhibition in experiment [13] is 0%; in [14], -1.08%; in [15], -1.78%; in experiment [16], 6.13%; in [17], -0.14%; in experiment [18], 4.79%. For the same compound, the inhibition in experiment [19] was 2.73%; in [20], 0.34%.
In the case of `CCS(=O)(=O)c1ccc(OC)c(Nc2nccc(N(C)c3ccc4c(C)n[nH]c4c3)n2)c1`, the inhibition was 3.12% in [1]; -3.64% in [2]; -4.44% in experiment [3]; 4.66% in [4]; 3.7% in [5]; 2.01% in experiment [6]. The inhibition in experiment [7] was 2.75%; in [8], 0.2%; in [9] it was -1.28%; in [10], 4.16%; in experiment [11] it was -1.1%; in [12], -0.07%. Also, the inhibition in experiment [13] was -0.93%; in [14] it was 13.8%; in [15], 7.45%; in experiment [16] it was 12%; in [17] it was 6.37%; in [18] it was 8.64%. The inhibition in experiment [19] stood at 7.82%; in experiment [20], 7.85%.
For the compound `NS(=O)(=O)c1ccc(NC=C2C(=O)Nc3ccc4ncsc4c32)cc1`, the inhibition in experiment [1] is 5.67%; in experiment [2] it was -2.53%; in experiment [3], -1.62%; in [4], 3.58%; in [5], 13.1%; in experiment [6], 5.31%. In addition, the inhibition in experiment [7] is 27.3%; in [8], -1.46%; in [9], 4.92%; in experiment [10], 1.36%; in experiment [11] it was 3.96%; in [12], 1.68%. Also, the inhibition in experiment [13] was found to be 2.35%; in experiment [14], 15.7%; in experiment [15] it was 46.4%; in experiment [16], 13.6%; in [17], 23.5%; in experiment [18], 10.6%. Besides, the inhibition in experiment [19] was found to be 19.2%; in [20], 19.3%.
